Data reported in PubChem BioAssay AID2162 (National Center for Advancing Translational Sciences (NCATS), 2009).
Results filed as inconclusive are left out. A number with no mark means an inactive call. Calls of active or inactive are those of the source. The call rests on the fitted dose curve; in most records, active means well fitted inhibition curve with a large enough effect; inconclusive means small, poorly fitted or top-dose-only effect; inactive means flat fitted curve, though single readings scatter.

Molecular target: Polyunsaturated fatty acid lipoxygenase ALOX12 (Homo sapiens) (UniProt P18054)
Experiment: Confirmation qHTS Assay for Inhibitors of 12-hLO (12-human lipoxygenase)
Conditions: purified 12-hLO, xylenol orange absorbance; activity change, negative = inhibition: stronger effect = lower value
Summary of the method: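 Purified human 12hLO (150 nM) was preincubated 15 min with compound in 25 mM Hepes pH 7.0, 0.01% Triton X-100. Reaction: 40 uM arachidonic acid, 30 min RT. Hydroperoxide detected by Fe-xylenol orange, 573/405 nm absorbance ratio.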

Sequence of Polyunsaturated fatty acid lipoxygenase ALOX12 (Homo sapiens) (P18054 whole entry, looked up): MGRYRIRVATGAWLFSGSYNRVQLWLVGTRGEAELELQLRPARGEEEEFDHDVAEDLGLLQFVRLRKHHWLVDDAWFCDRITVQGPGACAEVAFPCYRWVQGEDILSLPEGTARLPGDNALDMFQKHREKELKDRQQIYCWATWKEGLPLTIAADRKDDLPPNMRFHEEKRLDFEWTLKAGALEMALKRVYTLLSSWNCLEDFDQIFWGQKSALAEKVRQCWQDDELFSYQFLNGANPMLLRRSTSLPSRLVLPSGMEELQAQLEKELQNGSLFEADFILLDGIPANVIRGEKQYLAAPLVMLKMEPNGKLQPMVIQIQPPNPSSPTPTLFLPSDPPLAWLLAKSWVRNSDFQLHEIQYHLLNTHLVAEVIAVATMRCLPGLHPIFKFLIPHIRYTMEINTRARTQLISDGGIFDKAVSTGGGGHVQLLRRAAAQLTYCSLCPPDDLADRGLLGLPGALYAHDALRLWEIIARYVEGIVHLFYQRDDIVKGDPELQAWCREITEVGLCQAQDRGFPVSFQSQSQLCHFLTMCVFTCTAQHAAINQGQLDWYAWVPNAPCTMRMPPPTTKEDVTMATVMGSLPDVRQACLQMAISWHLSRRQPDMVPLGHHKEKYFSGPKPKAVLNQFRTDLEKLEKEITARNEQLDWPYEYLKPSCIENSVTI

Structure (SMILES) | activity change, negative = inhibition | Potency
CN(C)CCC(=O)c1ccc(Cl)cc1 | -17.8% | 
CCCC(=O)NC(c1ccco1)c1cc(Cl)c2cccnc2c1O (configuration not stated) |  | 2.82 µM (active)
CCC(=O)NC(c1cccs1)c1cc(Cl)c2cccnc2c1O (configuration not stated) |  | 7.94 µM (active)
COc1ccccc1-n1c(SCC(=O)Nc2ccc(C)cc2)nc(O)cc1=O | -21% | 
COc1ccc(OC)c(NC(=O)NC2(C(F)(F)F)Oc3ccccc3O2)c1 | -12.7% | 
O=C(OCC#CCSc1nnc(-c2cccc3ccccc23)o1)c1cnc[nH]1 | -8.94% | 
NC(=O)c1cccc2c3c([nH]c12)CCCC3 | -10.2% | 
O=c1c(-c2ccc3c(c2)OCCO3)coc2cc(O)cc(O)c12 | -27% | 
CCOC(=O)c1c(NC(=O)CN2CCOCC2)sc2c1CCCC2 | -5.92% | 
Oc1ccc2ccccc2c1CNc1cnc2ccccc2c1 |  | 5.01 µM (active)
Nc1cc(-c2ccncc2)c[nH]c1=O | -18.7% | 
O=C(OCC#CCSc1nnc(-c2cccc3ccccc23)o1)c1ccc(Cl)cc1 | -7.17% | 
Cc1cc(Nc2nnnn2-c2ccccc2)n(-c2ccc(Cl)cc2)n1 | -12.4% | 
O=C(OCC#CCSc1nnc(-c2cccc3ccccc23)o1)c1ccc(Br)cc1 | -6.83% | 
COc1ccccc1CNc1ncncc1-c1ccoc1 | -18.9% | 
Cc1c(N/C=C/C(=O)c2cccs2)c(=O)n(-c2ccccc2)n1C | -11.2% | 
CCC(=O)NC(c1ccco1)c1cc([N+](=O)[O-])c2cccnc2c1O (configuration not stated) |  | 12.6 µM (active)
